From PMC8769072, “Proteome‐scale mapping of binding sites in the unstructured regions of the human proteome” (Molecular Systems Biology, 2022)

Chain of KEAP1 321-609, Q14145 (Q14145 321-609): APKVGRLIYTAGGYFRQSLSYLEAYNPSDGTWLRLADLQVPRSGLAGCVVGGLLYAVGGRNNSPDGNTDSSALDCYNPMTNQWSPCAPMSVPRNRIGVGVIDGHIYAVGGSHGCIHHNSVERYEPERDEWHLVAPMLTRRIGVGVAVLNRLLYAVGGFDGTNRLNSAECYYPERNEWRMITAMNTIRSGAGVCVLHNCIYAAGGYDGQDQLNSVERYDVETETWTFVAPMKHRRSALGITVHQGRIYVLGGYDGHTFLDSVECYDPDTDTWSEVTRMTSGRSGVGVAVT
Chain of EPS15 121-215, P42566 (P42566 121-215): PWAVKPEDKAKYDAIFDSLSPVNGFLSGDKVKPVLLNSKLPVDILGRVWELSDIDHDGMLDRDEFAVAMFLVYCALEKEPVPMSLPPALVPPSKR
Chain of CRK 124-198, P46108 (P46108 124-198): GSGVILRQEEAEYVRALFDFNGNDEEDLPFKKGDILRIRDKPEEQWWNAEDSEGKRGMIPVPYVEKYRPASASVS

B1: DNAJC8, O75937 (peptide)
chain: LNPFEVLQIDPEVTDE
B1 was tested, and the “selected by phage display” value (EPS15 121-215, P42566) was “confidence 3 (active)”.

B2: PLEKHM2, Q8IWE5 (peptide)
chain: NPFNEEPAETVSSSDT
For B2, the “selected by phage display” value (EPS15 121-215, P42566) was “confidence 2 (active)”.

B3: SAP130, Q9H0E3 (peptide)
chain: NPFSAAPAATTVVQTH
For B3, the “selected by phage display” value (EPS15 121-215, P42566) was “confidence 3 (active)”.

B4: UBQLN2, Q9UHD9 (peptide)
chain: GGNPFASVGSSSSSGE
With B4 the “selected by phage display” value (EPS15 121-215, P42566) was “confidence 2 (active)”.

B5: KIAA1549, Q9HCM3 (peptide)
chain: NPFLPSDSSKTSELHS
With B5 the “selected by phage display” value (EPS15 121-215, P42566) was “confidence 2 (active)”.

B6: PLEKHA5, Q9HAU0 (peptide)
chain: TTWLHPVTGEAVVTGH
In the case of B6, the “selected by phage display” value (KEAP1 321-609, Q14145) is reported as “confidence 2 (active)”.

B7: LMTK3, Q96Q04 (peptide)
chain: HANPSNPFYEALSTPS
For B7, the “selected by phage display” value (EPS15 121-215, P42566) was “confidence 4 (active)”.

B8: WDR59, Q6PJI9 (peptide)
chain: DSASSNPFALPNSVTP
For B8, the “selected by phage display” value (EPS15 121-215, P42566) was “confidence 3 (active)”.

B9: SH3BP4, Q9P0V3 (peptide)
chain: YSNNPFWNGVQTNPFL
With B9 the “selected by phage display” value (EPS15 121-215, P42566) was “confidence 2 (active)”.

B10: C2orf68, Q2NKX9 (peptide)
chain: FALEYEADSGEVTSVI
With B10 the “selected by phage display” value (KEAP1 321-609, Q14145) was “confidence 2 (active)”.

B11: EP400, Q96L91 (peptide)
chain: TPVAIATQLPPKVSAA
With B11 the “selected by phage display” value (CRK 124-198, P46108) was “confidence 2 (active)”.

B12: PYGO2, Q9BRQ0 (peptide)
chain: NPFEDDFGAPKVGVAA
In the case of B12, the “selected by phage display” value (EPS15 121-215, P42566) is reported as “confidence 2 (active)”.

B13: UBQLN1, Q9UMX0 (peptide)
chain: QIMENPFVQSMLSNPD
For B13, the “selected by phage display” value (EPS15 121-215, P42566) was “confidence 3 (active)”.

B14: WEE1, P30291 (peptide)
chain: NPFTPDSLLLHSSGQA
With B14 the “selected by phage display” value (EPS15 121-215, P42566) was “confidence 4 (active)”.

B15: TTC3, P53804 (peptide)
chain: DMESDIRSWELFLSNV
With B15 the “selected by phage display” value (EPS15 121-215, P42566) was “confidence 2 (active)”.

B16: ZBED9, Q6R2W3 (peptide)
chain: REHNPESGEEVVTLLE
For B16, the “selected by phage display” value (KEAP1 321-609, Q14145) was “confidence 2 (active)”.

B17: SLC1A1, P43005 (peptide)
chain: SSEVNIVNPFALESTI
With B17 the “selected by phage display” value (EPS15 121-215, P42566) was “confidence 2 (active)”.

B18: TMEM108, Q6UXF1 (peptide)
chain: VNPFAQETLFVGNDQV
In the case of B18, the “selected by phage display” value (EPS15 121-215, P42566) is reported as “confidence 3 (active)”.

B19: POLA1, P09884 (peptide)
chain: NPFSVHTATAVPSGKI
B19 was tested, and the “selected by phage display” value (EPS15 121-215, P42566) was “confidence 3 (active)”.

B20: AGFG1, P52594 (peptide)
chain: TPFGQVAAAGVSSNPF
B20 was tested, and the “selected by phage display” value (EPS15 121-215, P42566) was “confidence 3 (active)”.

B21: MLLT10, P55197 (peptide)
chain: TQAPPLHTATTNPFLT
With B21 the “selected by phage display” value (EPS15 121-215, P42566) was “confidence 4 (active)”.

B22: EPPK1, P58107 (peptide)
chain: QGRPVSVWDVLFSSYL
With B22 the “selected by phage display” value (EPS15 121-215, P42566) was “confidence 3 (active)”.

B23: VPS37B, Q9H9H4 (peptide)
chain: PGLQAPPLPPRVGLPT
With B23 the “selected by phage display” value (CRK 124-198, P46108) was “confidence 4 (active)”.

B24: SYTL2, Q9HCH5 (peptide)
chain: NPFNSSKLPEGHSSQQ
With B24 the “selected by phage display” value (EPS15 121-215, P42566) was “confidence 2 (active)”.

B25: ADD1, P35611 (peptide)
chain: NPFTTLTDRELEEYRR
B25 was tested, and the “selected by phage display” value (EPS15 121-215, P42566) was “confidence 3 (active)”.

B26: MACF1, Q9UPN3 (peptide)
chain: ELTGEKFLEMANPNVA
With B26 the “selected by phage display” value (EPS15 121-215, P42566) was “confidence 2 (active)”.

B27: MYO18B, Q8IUG5 (peptide)
chain: QSWLSATLSLATDTMR
In the case of B27, the “selected by phage display” value (EPS15 121-215, P42566) is reported as “confidence 2 (active)”.

B28: PCLO, Q9Y6V0 (peptide)
chain: SAVSSVVNKFNPFDLI
In the case of B28, the “selected by phage display” value (EPS15 121-215, P42566) is reported as “confidence 3 (active)”.

B29: RTN4, Q9NQC3 (peptide)
chain: NPFLVAAQDSETDYVT
B29 was tested, and the “selected by phage display” value (EPS15 121-215, P42566) was “confidence 2 (active)”.

B30: NUMB, P49757 (peptide)
chain: TPSEADRWLEEVSKSV
In the case of B30, the “selected by phage display” value (EPS15 121-215, P42566) is reported as “confidence 3 (active)”.

B31: ZIC1, Q15915 (peptide)
chain: DVGLGINPFADGMGAF
In the case of B31, the “selected by phage display” value (EPS15 121-215, P42566) is reported as “confidence 3 (active)”.

B32: RBM20, Q5T481 (peptide)
chain: NPFSVSNPNPLLPSPA
In the case of B32, the “selected by phage display” value (EPS15 121-215, P42566) is reported as “confidence 2 (active)”.

B33: DRAM1, Q8N682 (peptide)
chain: NPFLPYISDTGTTPPE
B33 was tested, and the “selected by phage display” value (EPS15 121-215, P42566) was “confidence 4 (active)”.

B34: SPATA31E1, Q6ZUB1 (peptide)
chain: NPFWNVSTQPQQLPRP
For B34, the “selected by phage display” value (EPS15 121-215, P42566) was “confidence 4 (active)”.

B35: EPN3, Q9H201 (peptide)
chain: NPFLTGLSAPSPTNPF
In the case of B35, the “selected by phage display” value (EPS15 121-215, P42566) is reported as “confidence 3 (active)”.

B36: CDC40, O60508 (peptide)
chain: EFGPENPFRTQQMAAP
For B36, the “selected by phage display” value (EPS15 121-215, P42566) was “confidence 4 (active)”.

B37: AGFG1, P52594 (peptide)
chain: AAGPSVASSTNPFQTN
For B37, the “selected by phage display” value (EPS15 121-215, P42566) was “confidence 3 (active)”.

B38: TMEM114, B3SHH9 (peptide)
chain: TPLMNPFRLENVTVSE
For B38, the “selected by phage display” value (EPS15 121-215, P42566) was “confidence 4 (active)”.

B39: PHLDB1, Q86UU1 (peptide)
chain: PHSSPPPLPAKASRQL
B39 was tested, and the “selected by phage display” value (CRK 124-198, P46108) was “confidence 3 (active)”.

B40: GNG5, P63218 (peptide)
chain: PLLTGVSSSTNPFRPQ
In the case of B40, the “selected by phage display” value (EPS15 121-215, P42566) is reported as “confidence 3 (active)”.

B41: ZIC3, O60481 (peptide)
chain: GLNPFGDSTHAAAAAA
With B41 the “selected by phage display” value (EPS15 121-215, P42566) was “confidence 2 (active)”.

B42: NUMBL, Q9Y6R0 (peptide)
chain: TPSEAERWLEEVSQVA
B42 was tested, and the “selected by phage display” value (EPS15 121-215, P42566) was “confidence 3 (active)”.

B43: SLC25A3, Q00325 (peptide)
chain: NPFNTPHLQLVHDGLG
For B43, the “selected by phage display” value (EPS15 121-215, P42566) was “confidence 2 (active)”.

B44: PRUNE2, Q8WUY3 (peptide)
chain: YTNPFSDNHQSPFLEG
For B44, the “selected by phage display” value (EPS15 121-215, P42566) was “confidence 2 (active)”.

B45: DLGAP5, Q15398 (peptide)
chain: DSPGLNASNPFTQLER
For B45, the “selected by phage display” value (EPS15 121-215, P42566) was “confidence 2 (active)”.

B46: PALM, O75781 (peptide)
chain: VEKDKVTGETRVLSST
In the case of B46, the “selected by phage display” value (KEAP1 321-609, Q14145) is reported as “confidence 2 (active)”.

B47: UBQLN3, Q9H347 (peptide)
chain: VQEQFGGNPFATATTD
In the case of B47, the “selected by phage display” value (EPS15 121-215, P42566) is reported as “confidence 4 (active)”.

B48: SPATA31E1, Q6ZUB1 (peptide)
chain: PPEPLLPLKAPATQPH
For B48, the “selected by phage display” value (CRK 124-198, P46108) was “confidence 2 (active)”.

B49: GRIN2B, Q13224 (peptide)
chain: YPDRVTQNPFIPTFGD
B49 was tested, and the “selected by phage display” value (EPS15 121-215, P42566) was “confidence 3 (active)”.

B50: SH3BP4, Q9P0V3 (peptide)
chain: NPFLNGNVPVMPSLDE
For B50, the “selected by phage display” value (EPS15 121-215, P42566) was “confidence 4 (active)”.

B51: PLEC, Q15149 (peptide)
chain: GGIIDPSTGERFPVTD
For B51, the “selected by phage display” value (KEAP1 321-609, Q14145) was “confidence 4 (active)”.

B52: TPR, P12270 (peptide)
chain: DDTVEMPLPKKLKSVT
B52 was tested, and the “selected by phage display” value (CRK 124-198, P46108) was “confidence 2 (active)”.

B53: PPFIA4, O75335 (peptide)
chain: FSMQEPMVPAKLGTQA
B53 was tested, and the “selected by phage display” value (CRK 124-198, P46108) was “confidence 3 (active)”.

B54: CHD8, Q9HCK8 (peptide)
chain: GNPFMGVSATAVSSSS
In the case of B54, the “selected by phage display” value (EPS15 121-215, P42566) is reported as “confidence 2 (active)”.

B55: DENND1A, Q8TEH3 (peptide)
chain: NPFVPSMPAAPPTLPL
With B55 the “selected by phage display” value (EPS15 121-215, P42566) was “confidence 2 (active)”.

B56: BCL11B, Q9C0K0 (peptide)
chain: LMNFLGDSNPFNLLRM
B56 was tested, and the “selected by phage display” value (EPS15 121-215, P42566) was “confidence 2 (active)”.

B57: SIM2, Q14190 (peptide)
chain: KPMLPAKFGQPQGSPA
For B57, the “selected by phage display” value (CRK 124-198, P46108) was “confidence 2 (active)”.

B58: AGFG1, P52594 (peptide)
chain: SNPFMTGAPTGQFPTG
In the case of B58, the “selected by phage display” value (EPS15 121-215, P42566) is reported as “confidence 3 (active)”.

B59: WNK4, Q96J92 (peptide)
chain: PLSPGNPFSPGTPISP
B59 was tested, and the “selected by phage display” value (EPS15 121-215, P42566) was “confidence 3 (active)”.

B60: UBQLNL, Q8IYU4 (peptide)
chain: MQDPFGGNPFTALLAG
With B60 the “selected by phage display” value (EPS15 121-215, P42566) was “confidence 3 (active)”.

B61: CHD7, Q9P2D1 (peptide)
chain: LNQGNPFIATSGPGHL
B61 was tested, and the “selected by phage display” value (EPS15 121-215, P42566) was “confidence 2 (active)”.

B62: PICALM, Q13492 (peptide)
chain: LNPFLTKSSGDVHLSI
In the case of B62, the “selected by phage display” value (EPS15 121-215, P42566) is reported as “confidence 4 (active)”.
